# GLP-1R agonist – GLP-1 receptor (human) agonism. P43220. HEK293 GLP-1R CRE-luciferase, luminescence, 4-6 h; cells express a hypersensitive GLP-1R form. Potency, µM (top dose mostly 45.6 µM), inactives show at the highest dose activation, actives largely listed as activators. hit rate 0.007% among 380,000; note: % of control where 0% means no effect
# Target sequence (P43220 whole entry, looked up): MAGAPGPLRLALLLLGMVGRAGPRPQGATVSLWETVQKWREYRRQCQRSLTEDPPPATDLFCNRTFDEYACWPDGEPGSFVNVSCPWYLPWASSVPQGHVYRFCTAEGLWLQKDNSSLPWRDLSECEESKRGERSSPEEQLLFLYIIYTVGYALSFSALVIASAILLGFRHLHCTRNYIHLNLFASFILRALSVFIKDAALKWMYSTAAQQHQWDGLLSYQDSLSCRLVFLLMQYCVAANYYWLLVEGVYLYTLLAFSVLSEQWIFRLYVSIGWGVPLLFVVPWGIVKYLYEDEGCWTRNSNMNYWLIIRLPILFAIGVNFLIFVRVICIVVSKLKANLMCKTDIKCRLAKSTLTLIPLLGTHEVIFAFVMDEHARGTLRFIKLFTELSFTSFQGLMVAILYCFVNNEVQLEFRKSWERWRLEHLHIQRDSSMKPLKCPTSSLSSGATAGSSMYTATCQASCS
# GLP1R inv ag – acts as inverse agonist at human GLP-1 receptor; P43220; HEK293 GLP-1R CRE-luciferase, luminescence, 24 h; GLP-1R form is constitutively active; Potency, µM (series often up to 38.3 µM), for inactives: at the top dose activity change, negative = inhibition, hits mostly inhibitors; hit rate 1.6% among 410,000; AID 624417; note: % is set by controls: 0 for no effect and ±100 for the full control effect; nearly all actives have a fitted effect of over 55% in size
#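 Stable HEK293 clone (constitutively active GLP-1R + cAMP-response luciferase); 200 cells/uL plated, 12 h pre-culture, compound 24 hr, 37 deg C/5% CO2; detection reagent 12 min RT; luminescence.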
# TGFb SMAD3 inh – TGF-b pathway inhibition | HepG2 CAGA-GFP TGF-b/SMAD3 reporter, GFP fluorescence, 18 h; TGF-beta stimulated, 500 pg/mL final | Potency, µM (doses to about 46.1 µM), for the others: at the highest dose activity, negative = inhibition, actives largely listed as inhibitors | hit rate 1.2% among 410,000 | AID 588855; note: % is set by controls: 0 for no effect and ±100 for the full control effect; nearly all actives have a fitted effect of over 65% in size
#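 Using HEPG2 CAGA-GFP reporter cells at 1000 cells/well, we pinned test compounds, stimulated with recombinant TGF-beta (500 pg/mL final) and measured total well GFP after 18 h.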
# ATXN viability – cell viability loss in ATXN counter-screen; S2 cells (HEK-293 line with an ATXN2-luciferase reporter) viability, CellTiter-Fluor protease fluorescence, 24 h; Potency, µM (series often up to 56.7 µM), usual class: cytotoxic; hit rate 0.49% among 400,000; AID 651635; note: nearly all actives have a fitted effect of over 40% in size
# HepG2 viability – HepG2 cytotoxicity, counter-screen for TGF-b inhibitors; HepG2 CAGA-GFP viability, ATP luminescence, 18 h; Potency, µM (doses to about 46.1 µM), without a hit: at the top dose activity change, negative = cytotoxicity, hits mostly cytotoxic; hit rate 0.76% among 410,000
#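 HepG2 CAGA-GFP cells (1000/well, DMEM with 1% FBS) received compound, then TGF-beta at 500 pg/mL final, and were incubated 18 hours at 37 degrees C. Viability was read by CellTiter-Glo luminescence. Media-only wells were set as complete cell-killing and DMSO as no toxicity.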
# ATXN2 expr inh – reduces ATXN2 reporter expression in HEK-293 cells. HEK-293 ATXN2-luciferase reporter, luminescence, 24 h. Potency, µM (highest dose often 57 µM), inactives show top-dose activity change, negative = inhibition, most hits filed as inhibitors. hit rate 0.72% among 360,000. AID 1745845; note: % is set by controls: 0 for no effect and ±100 for the full control effect; nearly all actives have a fitted effect of over 55% in size
#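 qHTS (up to 57 uM final) was run with 24 h compound exposure of reporter cells at 37 °C. Each well was multiplexed: SteadyGlo luminescence measured ATXN2-luciferase expression after a fluorogenic Gly-Phe-AFC viability readout (25 uM final).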
# * = called active by the depositor; i = inactive; u = inconclusive; x = no result given. Compounds with a hit are over-represented: about 3.7% of the library has one in this group of screens. Calls come from the whole dose curve; as a rule, active = well fitted curve in the direction sought with a large enough effect; inconclusive = small, poorly fitted or top-dose-only effect, or another doubt; inactive = no such curve, though single readings can be large; an effect the other way counts as inactive or inconclusive. Potency is the fitted concentration of half-maximal effect.
SMILES,GLP-1R agonist,GLP1R inv ag,TGFb SMAD3 inh,ATXN viability,HepG2 viability,ATXN2 expr inh
CC(C)(C)c1ccc(C(=O)N2CCCCCC2=O)cc1,2%,u,13%,i,-20%,6.3µM*
CCS(=O)(=O)c1ncc(Cl)c(C(=O)N2CCN(c3cccc(Cl)c3)CC2)n1,x,u,1µM*,x,3.2µM*,x
CC1(C)OC(=O)C2(Cc3ccc(Cl)cc3N3CCCC32)C(=O)O1 (stereo not drawn),x,x,0%,x,7%,x
Cc1ccccc1C(=O)Nc1nc(-c2ccc(Br)cc2)ns1,x,u,-30%,x,-43%,x
C/C(CC(=O)Nc1ccc(Cl)c(C(F)(F)F)c1)=N\NC(N)=S,2%,10µM*,-8%,i,3%,-13%
CCCCCCCCCCCCCCCC[N+](C)(C)Cc1ccccc1,-6%,x,x,35µM*,x,32µM*
C=CCOc1ccc(CN(C)CC(O)COc2ccc(CCC(C)=O)cc2)cc1 (stereo not drawn),4%,11µM*,-18%,i,-26%,-30%
C#CCOCCOCCOCCNc1nc(N2CCN(C(=O)CCCCCCCCCCNC(=O)[C@H](CCCCN)n3cc(C)nn3)CC2)nc(N2CCN(C(=O)CCCCCCCCCCNC(=O)[C@H](CCCCN)n3cc(CCCC(=O)O)nn3)CC2)n1,5%,12%,u,i,8%,7%
Cc1ccc(NC(=O)c2cnc(SCC(=O)N3CCCc4ccccc43)n(C)c2=O)cc1C,x,-10%,-9%,x,-27%,x
COc1cc2oc(=O)c(CC(=O)NCCc3ccccc3)c(C)c2cc1Cl,x,3%,17%,i,-3%,6%
COC(=O)c1sccc1S(=O)(=O)N(CC(=O)Nc1cccc(C)c1C)c1ccc(C)c(C)c1,x,11µM*,u,i,-28%,-19%
CCCNS(=O)(=O)c1cc(-c2nnc3c4ccccc4c(C)nn23)ccc1OC,x,23%,-7%,x,-2%,x
Cn1c(=O)[nH]c(=O)c2c1nc(N1CCCCC1)n2CCSc1nc2ccccc2o1,27%,-18%,-11%,i,-9%,-24%
Cc1ccccc1Nc1cc2ccccc2c(=O)[nH]1,10%,20%,4.5µM*,u,11µM*,-5%
Cc1ccc(-c2nnc(NC(=O)c3ccc([N+](=O)[O-])o3)o2)c(C)c1,-6%,12%,-19%,u,-6%,u
O=C(NC(=S)N1CCN(c2ccc(Cl)cc2[N+](=O)[O-])CC1)c1ccco1,0%,-17%,7%,i,-7%,-8%
CC(C)c1ccc(Nc2nc3ccc(C(=O)c4ccccc4)cc3n3cnnc23)cc1,x,1%,-40%,x,-42%,x
COC(=O)C1=C(C)N(Cc2ccc(C)cc2)C(=O)/C1=C\c1ccc(O)c(OC)c1,-15%,-19%,19%,i,-21%,18%
O=C(O)CCn1cc(/C=C/C(=O)c2ccc(Cl)cc2)c(-c2ccc(Br)cc2)n1,-11%,u,u,i,16µM*,u
CC(C)N=C(NS(=O)(=O)c1ccccc1)C(Cl)(Cl)Cl,-7%,4µM*,u,u,-94%,u
CCOC(=O)c1ccccc1NC(=O)CSc1nc2ncccc2o1,x,4%,-1%,i,2µM*,8%
CCOc1ncccc1C(=O)N1CCN(c2cccc(C)c2C)CC1,29%,u,u,u,7%,u
O=C(O)c1ccc2cc(-c3ccc(O)c(C45CC6CC(CC(C6)C4)C5)c3)ccc2c1,x,x,x,x,x,1.9µM*
CCOc1cccc(C(=O)Nc2ccc3oc(Cc4ccc(Cl)cc4)nc3c2)c1,-3%,2.2µM*,u,u,6%,-37%
O=c1[nH]c2ccc(Br)cc2o1,8%,8%,21%,i,9%,6%
CCCOc1ccc2c(c1)CC[C@@H]1[C@@H]2CC[C@]2(C)C(OC)CC[C@@H]12 (stereo partly drawn),x,x,x,i,x,1%
COc1cccc(-c2cccc(-c3nc(C(=O)Nc4ccc(-c5ccccc5)cc4)cc4c3[C@H](CCO)N(S(=O)C(C)(C)C)C4)c2)c1 (stereo partly drawn),8%,-25%,u,i,-68%,u
